Experimental data reported in PubChem BioAssay (Tox21).
“And” between values parts separate entries of the source, which are not always exact repeats. Equal entries are not always repeated. Inconclusive results are not listed. Where a call stands in place of a potency, no number is given. More than one record can exist for a structure, and the calls need not agree. The source made the active and inactive calls. Unless noted, calls follow the shape of the dose curve; as a rule, active = well fitted curve in the direction sought with a large enough effect in the repeat runs; inconclusive = weak or mixed curves; inactive = no such curve, though single readings can be large; an effect the other way counts as inactive or inconclusive.

Legend:
[1] = qHTS assay to identify small molecule agonists of the RXR signaling pathway - cell viability counter screen (AID 1159529); also: nearly all actives have a fitted effect of over 50% in size
In short: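 Luminescence from CellTiter-Glo (30 min, RT) measured viability in the same wells as the beta-lactamase reporter readout. Cells: GeneBLAzer RXR-alpha HEK 293T, 2% charcoal-stripped FBS. Compound exposure 16 hr, 37 C.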

[2] = qHTS assay to identify small molecule antagonists of the retinoid acid receptor (RAR) signaling pathway - cell viability counter screen (AID 1159551); also: nearly all actives have a fitted effect of over 35% in size
In short: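 Luminescent ATP quantitation (CellTiter-Glo) gave cell viability in C3RL4 cells exposed to test chemicals for 6 h at 37 C alongside 1 uM final retinol.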

[3] = qHTS assay to identify small molecule agonists of the retinoic acid receptor (RAR) signaling pathway (AID 1159553); conditions: C3RL4 RARE luciferase reporter, agonist, 6 h; activation: at 73.3 µM (top of the series) unless noted; also: potency is read from the fitted curve at half-maximal effect
In short: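 Luminescence from a RARE-driven luciferase reporter in C3RL4 cells served as the read-out, measured after 30 min with detection reagent at room temperature. Compounds in DMSO were applied for 6 hr at 37 C following overnight seeding.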

[4] = qHTS assay to identify small molecule antagonists of the estrogen related receptor (ERR) signaling pathway from Tox21 library - cell viability counter screen (AID 1224834); also: nearly all actives have a fitted effect of over 30% in size; also: potency is read from the fitted curve at half-maximal effect
In short: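 Fluorescence from CellTiter-Fluor gives the viability read-out, taken 30 min after reagent addition. Before that, ERR cells seeded 6 h earlier were incubated with compounds for 17.5 h at 37 C.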

[5] = target: Luciferin 4-monooxygenase (Photinus pyralis) (UniProt P08659); experiment: qHTS assay to identify small molecule inhibitors of firefly luciferase (AID 1224835); also: nearly all actives have a fitted effect of over 25% in size; also: potency is read from the fitted curve at half-maximal effect
Luciferin 4-monooxygenase (Photinus pyralis), sequence (P08659 whole entry, looked up): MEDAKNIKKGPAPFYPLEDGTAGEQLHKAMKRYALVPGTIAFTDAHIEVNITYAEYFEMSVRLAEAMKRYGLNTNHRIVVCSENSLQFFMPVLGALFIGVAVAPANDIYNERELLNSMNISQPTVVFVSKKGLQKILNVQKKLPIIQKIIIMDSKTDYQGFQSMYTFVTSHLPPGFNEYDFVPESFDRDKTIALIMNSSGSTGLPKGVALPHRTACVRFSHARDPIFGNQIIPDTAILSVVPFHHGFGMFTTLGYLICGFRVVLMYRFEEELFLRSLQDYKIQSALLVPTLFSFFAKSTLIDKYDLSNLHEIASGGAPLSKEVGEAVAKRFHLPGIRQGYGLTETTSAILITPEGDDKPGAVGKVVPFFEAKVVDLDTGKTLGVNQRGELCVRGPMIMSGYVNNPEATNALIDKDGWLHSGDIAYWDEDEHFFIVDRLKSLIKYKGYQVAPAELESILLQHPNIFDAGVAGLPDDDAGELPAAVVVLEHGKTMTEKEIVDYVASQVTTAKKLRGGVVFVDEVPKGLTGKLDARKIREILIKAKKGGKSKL
In short: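 Quantitative HTS format; KM concentrations of both substrates. Purified P. pyralis FLuc activity quantified from luminescence images.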

[6] = qHTS assay to identify small molecule agonists of the constitutive androstane receptor (CAR) signaling pathway - cell viability counter screen (AID 1224836); also: nearly all actives have a fitted effect of over 45% in size
In short: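 Viability read-out: CellTiter-Fluor fluorescence after 23 h compound exposure at 37 C/5% CO2 in double-stable HepG2-CYP2B6-hCAR cells, with PK11195 present at 0.75 uM final; compounds tested in 15-point titration.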

[7] = target: Nuclear receptor subfamily 1 group I member 3 (Homo sapiens) (UniProt Q14994); experiment: qHTS assay to identify small molecule antagonists of the constitutive androstane receptor (CAR) signaling pathway (AID 1224838);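 also: HepG2 cells stably expressing hCAR with CYP2B6 luciferase reporter stimulated by CITCO; nearly all actives have a fitted effect of over 40% in size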; also: potency is read from the fitted curve at half-maximal effect
Nuclear receptor subfamily 1 group I member 3 (Homo sapiens), sequence (Q14994 whole entry, looked up): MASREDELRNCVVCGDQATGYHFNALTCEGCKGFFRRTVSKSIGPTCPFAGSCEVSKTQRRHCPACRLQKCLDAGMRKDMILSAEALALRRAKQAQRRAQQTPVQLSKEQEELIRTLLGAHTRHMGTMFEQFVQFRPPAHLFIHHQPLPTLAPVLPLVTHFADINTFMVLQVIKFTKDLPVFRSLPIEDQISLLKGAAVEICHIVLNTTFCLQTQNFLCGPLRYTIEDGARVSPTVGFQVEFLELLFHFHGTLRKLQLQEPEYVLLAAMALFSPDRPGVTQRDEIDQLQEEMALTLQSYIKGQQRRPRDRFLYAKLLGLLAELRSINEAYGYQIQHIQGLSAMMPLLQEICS
In short: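 HepG2-CYP2B6-hCAR cells; 4 h pre-incubation; cpd (15 conc) + CITCO 50 nM final; 24 h, 37 C/5% CO2; ONE-Glo, luminescence.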

[8] = qHTS assay to identify small molecule antagonists of the estrogen related receptor signaling pathway with the pleiotropic PPARgamma coactivator (PGC) from Tox21 10K library - cell viability counter screen (AID 1224840; active = well fitted cell-killing curve with a large enough effect in the repeat runs, not every such curve was filed as active; also: nearly all actives have a fitted effect of over 40% in size; also: potency is read from the fitted curve at half-maximal effect)
In short: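 PGC/ERR cells, 2,000/well; 6 h pre-incubation 37 C/5% CO2; cpd in DMSO via pin tool; 17.5 h 37 C; CellTiter-Fluor, 30 min; fluorescence.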

[9] = target: Thyrotropin receptor (Homo sapiens) (UniProt P16473); experiment: qHTS assay to identify small molecule agonists of the thyroid stimulating hormone receptor (TSHR) signaling pathway (AID 1224843; calls by dose curve; also: nearly all actives have a fitted effect of over 45% in size)
Thyrotropin receptor (Homo sapiens), sequence (P16473 whole entry, looked up): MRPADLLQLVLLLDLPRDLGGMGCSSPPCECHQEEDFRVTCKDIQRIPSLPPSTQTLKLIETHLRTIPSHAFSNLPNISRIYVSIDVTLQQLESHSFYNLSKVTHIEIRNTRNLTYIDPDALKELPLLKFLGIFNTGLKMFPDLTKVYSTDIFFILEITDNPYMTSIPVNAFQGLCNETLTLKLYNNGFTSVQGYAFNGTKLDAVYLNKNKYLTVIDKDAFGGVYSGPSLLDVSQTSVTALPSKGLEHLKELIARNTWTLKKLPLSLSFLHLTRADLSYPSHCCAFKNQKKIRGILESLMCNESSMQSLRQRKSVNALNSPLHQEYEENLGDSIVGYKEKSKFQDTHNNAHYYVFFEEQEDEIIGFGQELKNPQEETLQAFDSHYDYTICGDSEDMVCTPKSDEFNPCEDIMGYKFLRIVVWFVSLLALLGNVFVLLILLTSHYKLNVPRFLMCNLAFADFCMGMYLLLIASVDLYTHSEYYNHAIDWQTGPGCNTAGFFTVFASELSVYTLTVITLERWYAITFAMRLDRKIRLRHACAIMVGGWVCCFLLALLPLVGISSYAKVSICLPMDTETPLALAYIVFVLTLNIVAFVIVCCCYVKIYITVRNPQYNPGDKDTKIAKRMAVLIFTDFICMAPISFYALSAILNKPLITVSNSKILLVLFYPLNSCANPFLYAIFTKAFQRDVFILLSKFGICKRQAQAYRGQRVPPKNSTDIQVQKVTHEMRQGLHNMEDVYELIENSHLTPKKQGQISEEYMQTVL
In short: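 TSHR-expressing HEK293 cells (800 per well) were exposed to compounds for 30 min at room temperature. cAMP was then detected by HTRF competition with cAMP-d2 and anti-cAMP cryptate, read after 1 h at room temperature. Fifteen concentrations, triplicate.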

[10] = qHTS assay to identify small molecule antagonists of the constitutive androstane receptor (CAR) signaling pathway - cell viability counter screen (AID 1224837); also: nearly all actives have a fitted effect of over 45% in size; also: potency is read from the fitted curve at half-maximal effect
In short: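 HepG2-CYP2B6-hCAR cells, 2500/well, 4 hr pre-incubation; compound titration, 15 conc.; CITCO 50 nM final; 23 hr, 37 C/5% CO2; CellTiter-Fluor, fluorescence intensity.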

[11] = target: Nuclear receptor subfamily 1 group I member 3 (Homo sapiens) (UniProt Q14994); experiment: qHTS assay to identify small molecule agonists of the constitutive androstane receptor (CAR) signaling pathway (AID 1224839);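 also: HepG2 cells stably carrying human CAR and a CYP2B6 luciferase reporter; nearly all actives have a fitted effect of over 15% in size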
In short: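 Luminescence read-out (ONE-Glo, 30 min, room temperature) from double-stable HepG2-CYP2B6-hCAR cells exposed 24 h to 15-point compound series in presence of 0.75 uM PK11195 final.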

[12] = qHTS assay to identify small molecule antagonists of the retinoic acid receptor (RAR) signaling pathway (AID 1159552; also: nearly all actives have a fitted effect of over 50% in size)
In short: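 Luminescence from a RARE luciferase reporter in C3RL4 cells served as read-out. Cells received compounds together with 1 uM final retinol and incubated 6 hr at 37 C before detection reagent was added for 30 min at room temperature.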

[13] = qHTS assay to identify small molecule antagonists of the estrogen related receptor (ERR) signaling pathway - cell viability counter screen (AID 1224818);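 also: viability measured after 17.5 h of compound exposure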
In short: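 Multiplexed counter screen to separate cytotoxic compounds from true ERR modulators. ERR cells received DMSO-dissolved compounds after a 6 h pre-incubation, were exposed 17.5 h at 37 C, then assayed with CellTiter-Fluor fluorescence.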

[14] = qHTS assay to identify small molecule antagonists of the estrogen related receptor signaling pathway with the pleiotropic PPARgamma coactivator (PGC) cell viability counter screen (AID 1224822; also: potency is read from the fitted curve at half-maximal effect)
In short: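 Cells: PGC/ERR, 2,000/well, 1536-well format. Pre-incubation 6 h, 37 C/5% CO2. Compound exposure 17.5 h, 37 C. Detection: CellTiter-Fluor, 30 min, fluorescence.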

[15] = qHTS assay to identify small molecule antagonists of the estrogen related receptor signaling pathway with the pleiotropic PPARgamma coactivator (PGC) from Tox21 10K library (AID 1224841; call rule not given here; also: actives are mostly falling curves and most rising ones were filed inactive; nearly all actives have a fitted effect of over 50% in size; also: potency is read from the fitted curve at half-maximal effect)
In short: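 PGC/ERR cell line, 2,000 cells/well; 6 h pre-incubation 37 C/5% CO2; compounds (DMSO) pinned in; 18 h, 37 C; One-Glo, 30 min RT; luminescence.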

[16] = qHTS assay to identify small molecule agonists of the estrogen related receptor signaling pathway with the pleiotropic PPARgamma coactivator (PGC) from Tox21 10K library (AID 1224842); also: nearly all actives have a fitted effect of over 15% in size
In short: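 PGC/ERR reporter cells (NTP line) were seeded 2,000 per well, rested 6 h at 37 C/5% CO2, then pin-dosed with compounds in DMSO for 18 h at 37 C; luciferase read by One-Glo luminescence after 30 min at room temperature.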

[17] = qHTS assay to identify small molecule antagonists of the estrogen related receptor (ERR) signaling pathway (AID 1224819; also: potency is read from the fitted curve at half-maximal effect; nearly all actives have a fitted effect of over 50% in size)
In short: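 Seed ERR cells 2,000/well; rest 6 h at 37 C/5% CO2; pin compounds in DMSO; incubate 18 h at 37 C; add One-Glo; wait 30 min at room temperature; measure luminescence.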

[18] = qHTS assay to identify small molecule agonists of the estrogen related receptor (ERR) signaling pathway (AID 1224820)
In short: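 Quantitative HTS of the LOPAC library used NTP ERR reporter cells treated 18 h at 37 C. Signal is luminescence after One-Glo addition and a 30 min room-temperature incubation.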

[19] = test system: estrogen-related receptor alpha (ERRalpha) with PGC-1alpha coactivator, human; experiment: qHTS assay to identify small molecule antagonists of the estrogen related receptor signaling pathway with the pleiotropic PPARgamma coactivator (PGC) (AID 1224821; calls by dose curve)
In short: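 Quantitative HTS for antagonism: PGC/ERR cells received compounds after 6 h attachment and were incubated 18 h at 37 C, with luminescence (One-Glo) as the endpoint.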

[20] = qHTS assay to identify small molecule agonists of the estrogen related receptor signaling pathway with the pleiotropic PPARgamma coactivator (PGC) (AID 1224823)
In short: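 Cell-based luciferase assay in the NTP-supplied PGC/ERR line, 2,000 cells/well; 18 h compound exposure at 37 C, luminescence after One-Glo.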

Compound | Potency [1] | Potency [2] | Potency [3] | Potency [4] | Potency [5] | Potency [6] | Potency [7] | Potency [8] | Potency [9] | Potency [10] | Potency [11] | Potency [12] | outcome [13] | Potency [14] | Potency [15] | Potency [16] | Potency [17] | outcome [18] | Potency [19] | outcome [20]
CC1(C)[C@@H](O[C@H]2O[C@H](C(=O)O)[C@@H](O)[C@H](O)[C@H]2O[C@@H]2O[C@H](C(=O)O)[C@@H](O)[C@H](O)[C@H]2O)CC[C@]2(C)[C@H]3C(=O)C=C4[C@@H]5C[C@@](C)(C(=O)O)CC[C@]5(C)CC[C@@]4(C)[C@]3(C)CC[C@@H]12 | inactive | inactive | inactive | inactive | inactive | inactive | inactive | inactive | inactive |  |  |  |  |  |  |  |  |  |  | 
Cc1ccc(Cl)cc1 | inactive | inactive |  | inactive | inactive | inactive | inactive | inactive | inactive | inactive | inactive |  |  |  |  |  |  |  |  | 
CCCCCCCC(=O)O | inactive | inactive |  | inactive | inactive | inactive | inactive | inactive |  | inactive | inactive |  |  |  |  |  |  |  |  | 
CC(=O)CC(=O)N(C)C | inactive | inactive |  | inactive | inactive | inactive |  | inactive | inactive | inactive |  |  |  |  |  |  |  |  |  | 
Cc1ccccc1Cl | inactive | inactive |  | inactive | inactive | inactive | inactive | inactive | inactive | inactive | inactive |  |  |  |  |  |  |  |  | 
C=C(CC(=O)O)C(=O)O | inactive | inactive | inactive | inactive | inactive |  |  | inactive | inactive |  |  | inactive |  |  |  |  |  |  |  | 
OC1CCCCC1 | inactive |  | inactive | inactive | inactive | inactive | inactive | inactive |  | inactive | inactive | inactive |  |  |  |  |  |  |  | 
O=C(Cl)c1ccc(C(=O)Cl)cc1 | inactive | inactive | inactive | inactive |  | inactive | inactive | inactive | inactive |  | inactive | inactive |  |  |  |  |  |  |  | 
CCN(CC)CCNC(=O)c1ccc(N)cc1 | inactive | inactive |  | inactive | inactive | inactive |  | inactive | inactive | inactive |  |  | inactive | inactive |  |  |  |  |  | 
CCCCCCCCCCCCCC(=O)O | inactive | inactive |  | inactive | 50.1 µM (active) | inactive | inactive | inactive | inactive |  | inactive |  |  |  | inactive | inactive |  |  |  | 
Brc1ccc(Oc2ccc(Br)cc2)cc1 | inactive | inactive | inactive | inactive | inactive | inactive | inactive | inactive | inactive |  | inactive | inactive |  |  |  |  |  |  |  | 
NC(=O)c1ncn([C@@H]2O[C@H](CO)[C@@H](O)[C@H]2O)n1 | inactive | inactive |  | inactive | inactive | inactive | 7.23 µM (active) | inactive |  |  | inactive |  | inactive | inactive |  |  |  |  |  | 
Cc1ccccc1C=O | inactive | inactive |  | inactive | inactive | inactive | inactive | inactive | inactive | inactive | inactive |  |  |  |  |  |  |  |  | 
c1cnc2c(c1)ccc1cccnc12 | inactive |  | 2.19 µM (active) and 9.69 µM (active) and 2.73 µM (active) | 19.5 µM (active) and 2.17 µM (active) and 4.86 µM (active) | 71.7 µM (active) and inactive |  | 219 nM (active) and inactive and 864 nM (active) | 2.76 µM (active) and 2.73 µM (active) | inactive | 617 nM (active) and 1.93 µM (active) | inactive |  |  | 6.68 µM (active) | 777 nM (active) and 969 nM (active) and 1.72 µM (active) | inactive | 2.98 µM (active) | inactive | 2.03 µM (active) | inactive
Cc1ccc(C(C)C)cc1 | inactive |  | inactive | inactive | inactive | inactive | inactive | inactive | inactive | inactive | inactive | inactive |  |  |  |  |  |  |  | 
NC(=O)NC(N)=O | inactive |  | inactive | inactive | inactive | inactive | inactive | inactive | inactive | inactive | inactive | inactive |  |  |  |  |  |  |  | 
COc1c(Cl)ccc(Cl)c1C(=O)O | inactive |  | inactive | inactive | inactive | inactive | inactive | inactive | inactive |  | inactive | inactive |  |  |  |  |  |  |  | 
NCCNCCNCCN | inactive |  | inactive | inactive |  | inactive | inactive | inactive | inactive | inactive | inactive | inactive |  |  |  |  |  |  |  | 
COc1ccccc1[N+](=O)[O-] | inactive |  | inactive | inactive | inactive | inactive | inactive | inactive |  | inactive | inactive | inactive |  |  | inactive | inactive |  |  |  | 
CCCCC(CC)COC(=O)c1ccc(C(=O)OCC(CC)CCCC)cc1 (stereo unspecified) | inactive |  | inactive | inactive | inactive | inactive |  | inactive |  | inactive |  | inactive |  |  | inactive | inactive |  |  |  | 
CC(=O)c1nccs1 | inactive |  | inactive | inactive | inactive | inactive | inactive | inactive | inactive | inactive | inactive | inactive |  |  |  |  |  |  |  | 
COC(=O)OC | inactive |  |  | inactive |  | inactive | inactive | inactive | inactive |  | inactive |  |  |  | inactive | inactive |  |  |  | 
CC(=O)C(C)C | inactive |  | inactive | inactive | inactive | inactive |  | inactive |  | inactive |  | inactive |  |  |  |  |  |  |  | 
CCOC(=O)CC(=O)OCC | inactive |  | inactive | inactive | inactive | inactive |  | inactive | inactive | inactive |  | inactive |  |  |  |  |  |  |  | 
C=C(C)CC(C)(C)C | inactive |  | inactive | inactive | inactive | inactive |  | inactive | inactive |  |  | inactive |  |  |  |  |  |  |  | 
